These results are taken from PubChem BioAssay (NCATS).

Results filed as inconclusive are left out. Entries that show only a call come without a potency. Active and inactive are the calls of the source. The call rests on the fitted dose curve; in most records, active means well fitted inhibition curve with a large enough effect; inconclusive means small, poorly fitted or top-dose-only effect; inactive means flat fitted curve, though single readings scatter.
Potency means the concentration at half of the fitted maximal effect.

The test system of one assay is CP335. Description: qHTS profiling for inhibitors of Plasmodium falciparum proliferation (AID 504749). Further: nearly all actives have a fitted effect of over 60% in size. The note with it: P. falciparum in erythrocytes, SYBR Green DNA, 72 h; series mostly up to 28.7 µM. In a few lines:
(§1)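 P. falciparum-infected erythrocytes (0.3% parasitemia, 2.5% hematocrit final) were exposed to compounds for 72 h at 37 C in 5% CO2, then lysed with SYBR Green buffer overnight at room temperature; parasite DNA fluorescence was normalized to artemisinin and DMSO controls.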
On the technique in general: Quantitative high-throughput screening tests each substance at several concentrations.
Consider `CN(C)[C@H]1C(=O)C(C(=O)NCN2CCCC2)=C(O)[C@]2(O)C(=O)C3=C(O)c4c(O)cccc4[C@](C)(O)[C@H]3C[C@H]12`, for which the Potency entry is “inactive”.

On to `Cc1cn([C@H]2C[C@H](N=[N+]=[N-])[C@H](CO)O2)c(=O)[nH]c1=O`, for which the Potency entry was “inactive”.

For `O=C(O)[C@@H](S)[C@H](S)C(=O)O`, the Potency is 6.75 µM (active).

In the case of `CC(C)(C)NC[C@@H](O)c1ccc(O)c(CO)n1`, the Potency entry is “inactive”.

`NS(=O)(=O)c1cc2c(cc1Cl)N[C@H](Cc1ccccc1)NS2(=O)=O`: the Potency entry is “inactive”.

The test system of a further assay is DIV14. The description is as above. Particulars: P. falciparum in erythrocytes, SYBR Green DNA, 72 h; series mostly up to 28.7 µM. The essentials:
as §1
As to `CN(C)[C@H]1C(=O)C(C(=O)NCN2CCCC2)=C(O)[C@]2(O)C(=O)C3=C(O)c4c(O)cccc4[C@](C)(O)[C@H]3C[C@H]12`, the Potency entry was “inactive”.

For `C[C@]12CC[C@H]3c4ccc(O)cc4CC[C@@H]3[C@H]1CC[C@@H]2OC(=O)CCC1CCCC1`, the Potency was 9.53 µM (active).

In the case of `Cc1cn([C@H]2C[C@H](N=[N+]=[N-])[C@H](CO)O2)c(=O)[nH]c1=O`, the Potency entry is “inactive”.

Regarding `O=C(O)[C@@H](S)[C@H](S)C(=O)O`, the Potency was 8.49 µM (active).

Turning to `CC(C)(C)NC[C@@H](O)c1ccc(O)c(CO)n1`, the Potency result was “inactive”.

For the molecule `NS(=O)(=O)c1cc2c(cc1Cl)N[C@H](Cc1ccccc1)NS2(=O)=O`, the Potency entry is “inactive”.

A further assay has as its system DIV17. Described as above. Particulars: P. falciparum in erythrocytes, SYBR Green DNA, 72 h; series mostly up to 28.7 µM. In a few lines:
as §1
On to `CN(C)[C@H]1C(=O)C(C(=O)NCN2CCCC2)=C(O)[C@]2(O)C(=O)C3=C(O)c4c(O)cccc4[C@](C)(O)[C@H]3C[C@H]12`, for which the Potency entry is “inactive”.

With `C[C@]12CC[C@H]3c4ccc(O)cc4CC[C@@H]3[C@H]1CC[C@@H]2OC(=O)CCC1CCCC1`, the Potency was 10.7 µM (active).

For `Cc1cn([C@H]2C[C@H](N=[N+]=[N-])[C@H](CO)O2)c(=O)[nH]c1=O`, the Potency result is “inactive”.

On to `O=C(O)[C@@H](S)[C@H](S)C(=O)O`, for which the Potency is 13.5 µM (active).

For the molecule `CC(C)(C)NC[C@@H](O)c1ccc(O)c(CO)n1`, the Potency result is “inactive”.

`NS(=O)(=O)c1cc2c(cc1Cl)N[C@H](Cc1ccccc1)NS2(=O)=O`: the Potency entry was “inactive”.

For a further assay, the system named is DIV30. The description is as above. The note with it: P. falciparum in erythrocytes, SYBR Green DNA, 72 h; series mostly up to 28.7 µM. In a few lines:
as §1
On to `CN(C)[C@H]1C(=O)C(C(=O)NCN2CCCC2)=C(O)[C@]2(O)C(=O)C3=C(O)c4c(O)cccc4[C@](C)(O)[C@H]3C[C@H]12`, for which the Potency entry was “inactive”.

`O=C(O)[C@@H](S)[C@H](S)C(=O)O`: the Potency is 6.75 µM (active).

As for `CC(C)(C)NC[C@@H](O)c1ccc(O)c(CO)n1`, the Potency entry is “inactive”.

Regarding `NS(=O)(=O)c1cc2c(cc1Cl)N[C@H](Cc1ccccc1)NS2(=O)=O`, the Potency result was “inactive”.

Another assay has as its system Dd2. The assay is described as above. The note with it: P. falciparum in erythrocytes, SYBR Green DNA, 72 h; series mostly up to 28.7 µM. The essentials:
as §1
With `CN(C)[C@H]1C(=O)C(C(=O)NCN2CCCC2)=C(O)[C@]2(O)C(=O)C3=C(O)c4c(O)cccc4[C@](C)(O)[C@H]3C[C@H]12`, the Potency result is “inactive”.

With `C[C@]12CC[C@H]3c4ccc(O)cc4CC[C@@H]3[C@H]1CC[C@@H]2OC(=O)CCC1CCCC1`, the Potency is 14.1 µM (active).

Consider `Cc1cn([C@H]2C[C@H](N=[N+]=[N-])[C@H](CO)O2)c(=O)[nH]c1=O`, for which the Potency entry was “inactive”.

Turning to `CC(C)(C)NC[C@@H](O)c1ccc(O)c(CO)n1`, the Potency entry was “inactive”.

In the case of `NS(=O)(=O)c1cc2c(cc1Cl)N[C@H](Cc1ccccc1)NS2(=O)=O`, the Potency result was “inactive”.

The next assay relates to ECU. Described as above. Particulars: P. falciparum in erythrocytes, SYBR Green DNA, 72 h; series mostly up to 28.7 µM. In a few lines: as §1
For the molecule `CN(C)[C@H]1C(=O)C(C(=O)NCN2CCCC2)=C(O)[C@]2(O)C(=O)C3=C(O)c4c(O)cccc4[C@](C)(O)[C@H]3C[C@H]12`, the Potency result was “inactive”.

`Cc1cn([C@H]2C[C@H](N=[N+]=[N-])[C@H](CO)O2)c(=O)[nH]c1=O`: the Potency result was “inactive”.

For the molecule `O=C(O)[C@@H](S)[C@H](S)C(=O)O`, the Potency was 11.2 µM (active).

As for `CC(C)(C)NC[C@@H](O)c1ccc(O)c(CO)n1`, the Potency result was “inactive”.

Consider `NS(=O)(=O)c1cc2c(cc1Cl)N[C@H](Cc1ccccc1)NS2(=O)=O`, for which the Potency result was “inactive”.

A further assay concerns FAB9. The assay is described as above. Particulars: P. falciparum in erythrocytes, SYBR Green DNA, 72 h; series mostly up to 28.7 µM. In a few lines: as §1
Regarding `CN(C)[C@H]1C(=O)C(C(=O)NCN2CCCC2)=C(O)[C@]2(O)C(=O)C3=C(O)c4c(O)cccc4[C@](C)(O)[C@H]3C[C@H]12`, the Potency entry is “inactive”.

For `C[C@]12CC[C@H]3c4ccc(O)cc4CC[C@@H]3[C@H]1CC[C@@H]2OC(=O)CCC1CCCC1`, the Potency entry was “inactive”.

Regarding `Cc1cn([C@H]2C[C@H](N=[N+]=[N-])[C@H](CO)O2)c(=O)[nH]c1=O`, the Potency result is “inactive”.

In the case of `O=C(O)[C@@H](S)[C@H](S)C(=O)O`, the Potency was 11.2 µM (active).

Take `CC(C)(C)NC[C@@H](O)c1ccc(O)c(CO)n1`: the Potency entry is “inactive”.

As for `NS(=O)(=O)c1cc2c(cc1Cl)N[C@H](Cc1ccccc1)NS2(=O)=O`, the Potency result was “inactive”.

In the next assay the test system is GB4. Described as above. Particulars: P. falciparum in erythrocytes, SYBR Green DNA, 72 h; series mostly up to 28.7 µM. In a few lines: as §1
`C[C@]12CC[C@H]3c4ccc(O)cc4CC[C@@H]3[C@H]1CC[C@@H]2OC(=O)CCC1CCCC1`: the Potency was 12 µM (active).

For the molecule `Cc1cn([C@H]2C[C@H](N=[N+]=[N-])[C@H](CO)O2)c(=O)[nH]c1=O`, the Potency entry was “inactive”.

With `O=C(O)[C@@H](S)[C@H](S)C(=O)O`, the Potency was 13.5 µM (active).

On to `CC(C)(C)NC[C@@H](O)c1ccc(O)c(CO)n1`, for which the Potency entry was “inactive”.

As for `NS(=O)(=O)c1cc2c(cc1Cl)N[C@H](Cc1ccccc1)NS2(=O)=O`, the Potency entry is “inactive”.

In a further assay the test system is HB3. The assay is described as above. Particulars: P. falciparum in erythrocytes, SYBR Green DNA, 72 h; series mostly up to 28.7 µM. In a few lines: as §1
As to `CN(C)[C@H]1C(=O)C(C(=O)NCN2CCCC2)=C(O)[C@]2(O)C(=O)C3=C(O)c4c(O)cccc4[C@](C)(O)[C@H]3C[C@H]12`, the Potency entry was “inactive”.

Regarding `Cc1cn([C@H]2C[C@H](N=[N+]=[N-])[C@H](CO)O2)c(=O)[nH]c1=O`, the Potency result was “inactive”.

As for `O=C(O)[C@@H](S)[C@H](S)C(=O)O`, the Potency is 10 µM (active).

With `CC(C)(C)NC[C@@H](O)c1ccc(O)c(CO)n1`, the Potency result was “inactive”.

Turning to `NS(=O)(=O)c1cc2c(cc1Cl)N[C@H](Cc1ccccc1)NS2(=O)=O`, the Potency entry is “inactive”.
